The subject of one assay is TSSK3. To be noted: concentration: 1 μM, replicates: in singlicate, n = 1.
Another assay deals with TTK. As to conditions: concentration: 1 μM, replicates: in singlicate, n = 1.
The test system of the next assay is TXK. As to conditions: concentration: 1 μM, replicates: in singlicate, n = 1.
Assay [1] concerns TYK2(JH1domain-catalytic). To be noted: concentration: 1 μM, replicates: in singlicate, n = 1.
Assay [2] relates to TYK2(JH2domain-pseudokinase). As to conditions: concentration: 1 μM, replicates: in singlicate, n = 1.
Another assay relates to TYRO3. To be noted: concentration: 1 μM, replicates: in singlicate; n = 1.
For the next assay, the system named is ULK1. To be noted: concentration: 1 μM, replicates: in singlicate, n = 1.
A further assay relates to ULK2. To be noted: concentration: 1 μM, replicates: in singlicate, n = 1.
A further assay has as its system ULK3. As to conditions: concentration: 1 μM, replicates: in singlicate, n = 1.
For a further assay, the system named is T1, VEGFR2.
T1 construct: gene KDR
To be noted: concentration: 1 μM, replicates: in singlicate, n = 1.

For the next assay, the system named is T2, VPS34.
T2 construct: gene PIK3C3
As to conditions: concentration: 1 μM, replicates: in singlicate, n = 1.

A further assay deals with VRK2. As to conditions: concentration: 1 μM, replicates: in singlicate, n = 1.
A further assay has as its system WEE1. To be noted: concentration: 1 μM, replicates: in singlicate; n = 1.
The subject of the next assay is WEE2. As to conditions: concentration: 1 μM, replicates: in singlicate, n = 1.
The next assay concerns WNK1. To be noted: concentration: 1 μM, replicates: in singlicate; n = 1.
The next assay deals with WNK2. As to conditions: concentration: 1 μM, replicates: in singlicate, n = 1.
A further assay has as its system WNK3. As to conditions: concentration: 1 μM, replicates: in singlicate, n = 1.
The next assay deals with WNK4. As to conditions: concentration: 1 μM, replicates: in singlicate, n = 1.
For the next assay, the system named is T3, YANK1.
T3 construct: gene STK32A
As to conditions: concentration: 1 μM, replicates: in singlicate, n = 1.

Another assay has as its system T4, YANK2.
T4 construct: gene STK32B
As to conditions: concentration: 1 μM, replicates: in singlicate; n = 1.

Several values for one entry are separate records, joined by “and”; a condition that tells them apart may be missing. Identical values can stand only once. Like-named read-outs stand apart in the source and are kept apart here.
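Note: KINOMEscan kinase panel screen.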

Consider `NS(=O)(=O)CCc1cccc(Nc2nccc(-c3c(-c4cccc(NC(=O)c5c(F)cccc5F)c4)nn4ccccc34)n2)c1` [GSK336735], for which the “%Inh” value in the assay with TSSK3 worked out at 23%; with TTK it was 26%; in the assay with TXK, 90.1%; in assay [1], 98.7%; in assay [2] it was 18%; with TYRO3 it was 100%. Also, the “%Inh” value in the assay with ULK1 came to 0%; in the assay on ULK2, 0%; in the assay with ULK3 it was 3%; in the assay on VEGFR2, 90%; in the assay on VPS34 it was 0%; with VRK2 it was 0%. Further, the “%Inh” value in the assay with WEE1 is 0%; in the assay on WEE2, 0%; in the assay on WNK1, 0%; in the assay with WNK2 it was 6%; in the assay on WNK3, 18%; in the assay on WNK4, 12%. Further, the “%Inh” value came to 23% in the assay with YANK1 and 77% in the assay with YANK2.
Regarding `CN1c2ccc(NCc3ccc(F)cc3)cc2-c2c(cnn2C)S1(=O)=O`, the “%Inh” value with TSSK3 is on record as 0%; with TTK, 0%; with TXK, 0%; in assay [1], 0%; in assay [2], 12%; in the assay with TYRO3 it was 16%. The “%Inh” value in the assay on ULK1 is given as 0%; with ULK2 it was 0%; with ULK3, 0%; in the assay with VEGFR2, 4%; in the assay on VPS34 it was 0%; in the assay with VRK2, 0%. The “%Inh” value in the assay on WEE1 came to 0%; in the assay on WEE2, 0%; in the assay with WNK1, 42%; with WNK2, 5%; in the assay with WNK3, 8%; with WNK4, 0%. Further, the “%Inh” value worked out at 0% with YANK1 and 3% in the assay with YANK2.
`O=C(NCCNc1ccnc(Nc2ccc(F)cc2)n1)Nc1ccccc1F` [GSK1379880]: the “%Inh” value was 12% in the assay with TSSK3; 0% in the assay on TTK; 1% with TXK; 24% in [1]; 17% in assay [2]; 0% in the assay on TYRO3. Besides, the “%Inh” value in the assay on ULK1 turned out to be 19%; with ULK2, 0%; with ULK3, 28%; with VEGFR2 it was 0%; with VPS34, 0%; in the assay on VRK2, 0%. The “%Inh” value in the assay with WEE1 is recorded as 13%; in the assay on WEE2, 3%; with WNK1 it was 0%; with WNK2, 0%; with WNK3, 4%; with WNK4 it was 41%. Also, the “%Inh” value with YANK1 turned out to be 2%; in the assay on YANK2, 0%.
As for `Fc1ccc(-c2ncn(CCCN3CCOCC3)c2-c2cccnc2)cc1` [SB-211743], the “%Inh” value in the assay with TSSK3 came to 0%; with TTK it was 15%; in the assay with TXK, 0%; in assay [1] it was 0%; in assay [2], 7%; in the assay with TYRO3 it was 0%. The “%Inh” value came out at 4% with ULK1; 2% in the assay on ULK2; 18% in the assay on ULK3; 0% in the assay with VEGFR2; 0% in the assay with VPS34; 20% in the assay on VRK2. Also, the “%Inh” value with WEE1 is listed as 0%; with WEE2 it was 0%; with WNK1 it was 8%; in the assay with WNK2, 0%; in the assay with WNK3 it was 0%; in the assay on WNK4 it was 0%. The “%Inh” value in the assay with YANK1 and in the assay on YANK2 was 0% throughout.
For `Fc1ccc(-c2nn3c(OCC(F)(F)F)cccc3c2-c2ccncc2)cc1` [GW514784], the “%Inh” value is 5% with TSSK3; 0% in the assay on TTK; 18% in the assay on TXK; 10% in assay [1]; 36% in [2]; 0% in the assay on TYRO3. Besides, the “%Inh” value with ULK1 is recorded as 8%; in the assay on ULK2, 0%; in the assay with ULK3, 9%; in the assay on VEGFR2, 0%; in the assay on VPS34, 2%; with VRK2, 33%. The “%Inh” value in the assay with WEE1 is on record as 10%; in the assay with WEE2 it was 0%; with WNK1, 14%; with WNK2, 0%; in the assay with WNK3 it was 27%; in the assay with WNK4, 38%. Further, the “%Inh” value is 30% in the assay with YANK1 and 24% in the assay with YANK2.
Take `CCc1ccnc(/C=C/c2n[nH]c3cc(Sc4ccccc4C(=O)NC)ccc23)c1`: the “%Inh” value in the assay with TSSK3 turned out to be 0%; with TTK it was 0%; with TXK, 0%; in [1] it was 11%; in assay [2], 0%; in the assay on TYRO3 it was 0%. The “%Inh” value with ULK1 is reported as 3%; in the assay on ULK2 it was 31%; in the assay on ULK3, 9%; in the assay with VEGFR2, 99.9%; with VPS34 it was 6%; in the assay with VRK2, 13%. Further, the “%Inh” value in the assay with WEE1 stood at 0%; with WEE2, 0%; with WNK1 it was 0%; in the assay with WNK2, 39%; in the assay with WNK3 it was 0%; in the assay on WNK4, 0%. Further, the “%Inh” value in the assay on YANK1 and with YANK2 was 0% each time.
For the compound `COc1ccc(CNC(=O)NC2CCN(c3ccnc(Nc4ccc(OC)cc4)n3)C2)cc1` (centres unmarked) [GSK1379727], the “%Inh” value is reported as 5% in the assay on TSSK3; 18% in the assay on TTK; 0% in the assay with TXK; 37% in [1]; 46% in assay [2]; 0% in the assay on TYRO3. The “%Inh” value in the assay on ULK1 came to 0%; with ULK2, 0%; in the assay on ULK3 it was 9%; in the assay on VEGFR2, 0%; in the assay with VPS34, 0%; in the assay on VRK2, 32%. Also, the “%Inh” value turned out to be 9% in the assay on WEE1; 7% with WEE2; 4% in the assay on WNK1; 0% in the assay with WNK2; 44% with WNK3; 63% in the assay with WNK4. The “%Inh” value with YANK1 and in the assay on YANK2 was 0% in each case.
With `COc1cc(Nc2nccc(N3CCC(NC(=O)c4cccc(NC(C)=O)c4)C3)n2)cc(OC)c1OC` (centres unmarked) [GSK1379754], the “%Inh” value is on record as 20% in the assay on TSSK3; 27% with TTK; 7% in the assay with TXK; 68% in assay [1]; 19% in assay [2]; 0% in the assay on TYRO3. The “%Inh” value in the assay on ULK1 is 10%; in the assay with ULK2, 0%; in the assay with ULK3, 87%; in the assay with VEGFR2, 10%; in the assay on VPS34, 35%; with VRK2, 0%. Also, the “%Inh” value in the assay with WEE1 is reported as 4%; in the assay on WEE2, 1%; in the assay on WNK1 it was 6%; in the assay on WNK2 it was 0%; in the assay on WNK3, 14%; with WNK4 it was 0%. The “%Inh” value in the assay with YANK1 and in the assay on YANK2 was 0% each time.
With `NCCNS(=O)(=O)c1ccc(-c2ccnc3[nH]ccc23)cc1` [GSK977617], the “%Inh” value is 34% and 22% in the assay with TSSK3 (1 µM); 36% and 30% with TTK (1 µM); 10% and 0% in the assay with TXK (1 µM); 84% and 79% in [1] (1 µM); 38% and 30% in assay [2] (1 µM); 0% in the assay on TYRO3. The “%Inh” value in the assay with ULK1 (1 µM) is 93.8% and 83%; in the assay with ULK2 (1 µM), 39% and 33%; in the assay with ULK3 (1 µM), 64% and 35%; with VEGFR2 (1 µM), 7% and 24%; in the assay with VPS34 (1 µM), 90% and 80%; with VRK2 (1 µM), 13% and 7%. Also, the “%Inh” value in the assay with WEE1 was 9%; with WEE2 (1 µM), 5% and 15%; in the assay with WNK1, 0%; in the assay with WNK2 (1 µM), 7% and 0%; in the assay with WNK3 (1 µM), 8% and 15%; in the assay with WNK4 (1 µM), 0% and 5%. Further, the “%Inh” value in the assay with YANK1 (1 µM) is 36% and 0%; in the assay with YANK2 it was 0%.
For the compound `COc1ccc(COc2cc(-n3cnc4ccccc43)sc2C(N)=O)cc1` [GSK1024304], the “%Inh” value was found to be 17% in the assay on TSSK3; 6% in the assay on TTK; 20% in the assay with TXK; 4% in assay [1]; 0% in [2]; 0% in the assay on TYRO3. Besides, the “%Inh” value is recorded as 15% in the assay with ULK1; 0% with ULK2; 0% in the assay with ULK3; 0% in the assay on VEGFR2; 40% in the assay with VPS34; 0% in the assay on VRK2. Also, the “%Inh” value is 0% in the assay on WEE1; 2% in the assay with WEE2; 0% in the assay on WNK1; 0% in the assay with WNK2; 12% in the assay with WNK3; 13% with WNK4. Besides, the “%Inh” value with YANK1 is listed as 6%; in the assay with YANK2 it was 0%.

The record behind these values is PMC5540273 (PLoS ONE, 2017).
